# According to PubChem BioAssay (NCATS):
# This is one part of the list. Results filed as inconclusive are left out. Values without a mark were called inactive. Calls of active or inactive are those of the source. The call rests on the fitted dose curve.
# System: Chikungunya virus nsP2 protease
# Experiment: Confirmatory qHTS for inhibitors of NSP2Pro chikungunya virus (CHIKV) (AID 1964105); further: nearly all actives have a fitted effect of over 75% in size
# Settings: CHIKV nsP2 protease enzymatic activity; series mostly up to 25.5 µM; activity change, negative = inhibition: at the top concentration
# Description: PI: Natalia J. Martinez Ph.D.
# National Center for Advancing Translational Sciences (NCATS),
# National Institute of Health (NIH), Rockville, Maryland
# Chikungunya virus (CHIKV) is a mosquito-borne RNA virus that has emerged as one of the most important global arboviral threats in the last decade. Although the first CHIKV vaccine has recently been FDA approved for use in healthy adults at increased risk, to date, there are no available antiviral drugs for CHIKV infection. CHIKV nsP2 protease plays a crucial role in the processing of the viral polypeptide precursor to release enzymes required for viral replication, thus making it a promising drug target for antiviral discovery. Here, we established a high-throughput pipeline to identify small molecule inhibitors of nsP2 proteolytic activity. The pipeline is composed of a suite of 1,536-well in vitro assays to support quantitative high-throughput (qHTS) screening campaigns. Specifically, we developed a fluorescence resonance energy transfer (FRET)-based assay using a fluorogenic peptide substrate encompassing an endogenous cleavage site and purified recombinant protease domain (nsP2pro). Using this assay, we interrogated ~37,000 small molecules, including those in drug repurposing libraries as well as chemically diverse and medicinal chemistry-friendly compounds. Hits were selected for follow-up validation against full-length nsP2 and an additional peptide. FRET-based 1,536-well assays for papain, hepatitis C virus NS3-4A, and human furin proteases were implemented to characterize compound selectivity. […] Novel compounds were identified to be potential nsP2 inhibitors and molecular docking analyses were performed to explain the binding mode of selected hits. In vitro antiviral activity was evaluated for a subset of compounds using a high-throughput CHIKV infection assay. To our knowledge, the pipeline presented here is unprecedented for CHIKV antiviral discovery research.
# PROTOCOL TABLE (as described by Inglese J, Shamu CE and Guy RK. 2007)
# SEQUENCE No. (e.g., 1, 2, 3, etc.); […] (e.g., Cells, Incubation, Reagent, etc.); VALUE; DESCRIPTION.
# 1; Control / Compound; 20 nL; Echo 655 acoustic dispenser, Greiner 1536-well solid bottom black plate.
# 2; Enzyme; 4 uL; BioRAPTR FRD liquid dispenser (Beckman Coulter).
# 3; Incubation; 15 min; room temperature.
# 4; Reagent; 4 uL; 2.5 uM Peptide 2 substrate.
# 5; Incubation; 1 hr; room temperature.
# 6; Detection; Fluorescence; WiewLux microplate reader (PerkinElmer), 525 nm excitation, 598/25 nm emission.
# NOTES (numbers refer to sequence numbers above).
# 1.Briefly, 20 nL DMSO, positive control ZnAc (20nM final concentration), and test compounds were transferred into a 1,536-well solid bottom black plate (789176-F, Greiner One) via Echo 655 acoustic dispenser (Beckman Coulter). For primary screens, compounds were tested at 7 concentrations, 1:3 dilution points ranging from 25 uM to 34 nM. Follow-up confirmatory screens were carried out at 11 concentrations, 1:3 dilution points from 25 uM to 0.42 nM.
# 2.Four uL nsP2pro enzyme mix (150 nM final concentration) in 10 mM Tris-HCl pH 8.0 with 0.01% Tween 20 assay buffer was dispensed into the plate using a BioRAPTR FRD liquid dispenser (Beckman Coulter).
# 3.The plate was incubated at room temperature (protected from light) for 15 min
# 4.Four microliter of peptide 2 substrate (2.5 uM final concentration) in assay buffer was added to the plate.
# 5.After 1 hour, plates were immediately read on a ViewLux high-throughput CCD imager (Exposure = 10 sec, Gain = High, Speed = Slow, Binning = 2X). The above assay was also incorporated in the NCATS HTS facility41, which allowed for robotic liquid and compound dispensing, microplate handling, and fluorescence reading.
# Inglese J, Shamu CE and Guy RK, Reporting data from high throughput screening of small molecule libraries, Nature Chemical Biology, 2007, 3(8): 438-441. doi.org/10.1038/nchembio0807-438.
# On the % scale 0 is the no-effect control and ±100 the full control effect; potency means the concentration at half of the fitted maximal effect.
SMILES,Potency,"activity change, negative = inhibition"
C=CC(=O)c1ccc2ccccc2c1,6.34 µM (active),
CCOc1ccc(NC(=O)c2c(NC(=O)Cc3ccccc3)sc3c2CCC(C)C3)cc1 (stereo not drawn),7.11 µM (active),
CCC(C)C(=O)OC1C(C)C2(O)C(C=C(CO)CC3(O)C(=O)C(C)=CC32)C2C(C)(C)C12OC(=O)C(C)C (stereo not drawn),,-4.03% [at 8.62 µM]
COC([CH2][Hg])CNC(=O)c1ccccc1OCC(=O)O (stereo not drawn),2.25 µM (active),
CCc1ccccc1NC(=O)c1cnn(-c2ccc(F)cc2)c1C1CCNCC1,,-9.95%
C=Cc1c(C)c2cc3nc(cc4[nH]c(cc5nc(cc1[nH]2)C(C)=C5CCC(=O)O)c(CCC(=O)OC)c4C)[C@@]1(C)C3=CC=C(C(=O)OC)[C@H]1C(=O)OC,,126%
C[C@@H]1C[C@@H](O)[C@@]23CO[C@]2(CO)C[C@@H](O)CC3[C@@]12CC(c1ccoc1)OC2=O (stereo partly drawn),,28.5% [at 16.7 µM]
N#CSc1cc(SC#N)c(N)nc1N,0.318 µM (active),
Oc1ccc(OC2CCCCO2)cc1 (stereo not drawn),,-21.2%
O=C(O)c1cccc(-n2[nH]c(-c3ccccc3)cc2=O)c1,,29.6%
Cn1nnnc1Sc1ncnc2n[nH]c(-c3cccc(S(C)(=O)=O)c3)c12,3.18 µM (active),
CCOc1ccc(N(Cc2ccccc2)C(=O)c2nc(S(C)(=O)=O)ncc2Cl)cc1,3.18 µM (active),
CCOc1ccc(NC(=O)c2c(NC(=O)Cc3ccccc3)sc3c2CCCCC3)cc1,7.98 µM (active),
